From PubChem BioAssay come the findings set out here.

The AC50 is the concentration giving half of the maximal activity seen.

The structures appear in SMILES notation. Records with an inconclusive call do not appear. Calls of active or inactive are those of the source. No cut-off is given here; in the data, nearly all actives have AC50 up to about 26 µM.

A short description of this assay: JHH-DIPG-1 glioma cell viability, MIPE5.0 library, CellTiter-Glo luminescence, qHTS (AID 1347067).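 Note: cells exposed to compound for 48 hours before readout.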 As to conditions: JHH-DIPG-1 glioma viability, CellTiter-Glo ATP luminescence. A general note: Cellular ATP, detected with luciferase, serves as a proxy for viable cell number.
In the case of `CCO[C@@H]1OC(=O)C[C@@H]1NC(=O)[C@@H]1CCCN2C(=O)CC[C@H](NC(=O)c3nccc4ccccc34)C(=O)N12`, the result was inactive.
For `O=C(Nc1ccc2c(c1)CCN(Cc1ncn[nH]1)C2)c1ccccc1-c1ccc(C(F)(F)F)cc1`, the call was inactive.
Turning to `CN1CCN(C(=O)[C@H]2[C@@H](C(=O)O)[C@H]3CC[C@@H]2O3)CC1`, the result was inactive.
Consider `COC1CCC(N2C(=O)CNc3ncc(-c4ccc(C(C)(C)O)nc4)nc32)CC1` (stereo not given), for which the half-maximal activity concentration (AC50) was 16.6 µM (active).
For the compound `CC[C@@H](Oc1cccc(CN(CCCOc2ccc(OC)cc2)c2nc3ccccc3o2)c1)C(=O)O`, the compound was classed as inactive.
As to `C=CC(=O)Nc1cccc(C)c1Nc1ncc2cc(-c3c(Cl)c(OC)cc(OC)c3Cl)ccc2n1`, the concentration at half-maximal activity (AC50) is 13.2 µM (active).
As for `O=C(O)c1cnn(-c2nc3cc(OC(F)(F)F)c(Cl)cc3[nH]2)c1`, the compound was called inactive.
In the case of `Cc1cc(OCc2nnc(SC3CCCC3)n2-c2cccnc2)ccc1-c1ccc(S(C)(=O)=O)cc1`, the half-maximal activity concentration (AC50) is 2.09 µM (active).
For `O=C(Nc1nccs1)C(c1cc(F)ccc1O)N1Cc2ccccc2C1=O` (stereo not given), the compound was classed as inactive.
Turning to `COCCNCc1ccc(-c2cc3nccc(Oc4ccc(NC(=S)NC(=O)Cc5ccc(F)cc5)cc4F)c3s2)nc1`, the AC50 is 7.42 µM (active).
Turning to `CC(C)[C@](O)(c1ccc2cc(OC(F)F)c(OC(F)F)cc2c1)c1cn[nH]n1`, the outcome was inactive.
Regarding `FC(F)(F)c1ccc(CNc2ccc(Cc3c[nH]c4ncccc34)cn2)cc1`, the AC50 is 18.6 µM (active).
For `CCn1c(=O)c(-c2ccc(Cl)cc2Cl)cc2cnc(Nc3ccc(N4CCNCC4)c(F)c3)nc21`, the call was inactive.
`CN[C@@H](C)C(=O)N[C@H](C(=O)N1CCC[C@H]1c1nc(C(=O)c2ccc(F)cc2)cs1)C1CCCCC1`: the compound was called inactive.
Consider `CC(=O)N1CCN(c2ccc(NC(=O)Cc3cnc(-c4ccnc(F)c4)c(C)c3)nc2)CC1`, for which the compound was classed as inactive.
For the compound `CCC(CC)CC1(C(=O)Nc2ccccc2SC(=O)C(C)C)CCCCC1`, the call was inactive.
As for `CCCNC(=O)c1cn2ncnc(Nc3cc(C(=O)NC4CC4)ccc3C)c2c1C`, the outcome was inactive.
For the compound `COc1ccc(C(=O)N2CCN(C(=O)/C=C/c3ccc(Br)cc3)CC2)cc1`, the outcome was inactive.
Turning to `COC(=O)c1ccc([C@H]2c3[nH]c4ccccc4c3C[C@H](C(=O)OC)N2C(=O)CCl)cc1`, the concentration at half-maximal activity (AC50) is 2.35 µM (active).
Take `N=C(N)c1ccc2nc(-c3cc(CC(=O)N[C@@H](CC(=O)O)C(=O)O)cc(-c4cc(S(N)(=O)=O)ccc4O)c3O)[nH]c2c1`: the compound was classed as inactive.
On the same count and under the same terms, to `CCCCCCCCCCCCCCCCOCCCOP(=O)(O)COC(CO)Cn1ccc(N)nc1=O` (stereo not given) belongs “inactive”; to `CC(C)C[C@@H]1NC(=O)[C@@H](C(C)C)NC(=O)[C@@H]2CCCN2C(=O)[C@@H](CC(=O)O)NC(=O)[C@@H](Cc2c[nH]c3ccccc23)NC1=O`, “inactive”; to `Cc1cc(Nc2cc(N)ncn2)c(=O)n2c1C(=O)NC21CCCCC1`, “inactive”.
Same read-out and setting: to `O=C(NCC(=O)N1CC[C@H](NC2CCC(O)(c3ccc(-c4ncccn4)cn3)CC2)C1)c1cccc(C(F)(F)F)c1` (stereo not given in full) belongs “inactive”; to `CC(C)(CO)n1cc(C(=O)c2cncc(NC(=O)Cc3ccc(Cl)cn3)c2)c2cnc(N)nc21`, “inactive”.
In the case of `O=C(Nc1cccc(Cl)c1)Nc1ncc(CCNc2ncnc3ccsc23)s1`, the AC50 is 16.6 µM (active).
For `O=C1OC2(CCC(C(=O)Nc3ccn(-c4ccccc4F)n3)CC2)c2cnccc21` (stereo not given), the compound was called inactive.
`Cc1ccc(-c2nn(C(C)(C)CNC(=O)c3ccncc3)c3ncnc(N)c23)cc1`: the AC50 is 13.2 µM (active).
Regarding `COc1cc2c(cc1OC)CN(CCc1ccc(-n3nnc(-c4cc(OC)c(OC)cc4NC(=O)c4cc(=O)c5ccccc5o4)n3)cc1)CC2`, the call was inactive.
Turning to `Cn1cc(-c2c[nH]c3ncnc(N4CCOCC4)c23)cn1`, the result was inactive.
With `CC(C)(C)Sc1c(CC(C)(C)C(=O)O)n(Cc2ccc(Cl)cc2)c2ccc(OCc3ccc4ccccc4n3)cc12`, the AC50 is 18.6 µM (active).
In the case of `CN1CCN(C2CCC(n3cc(-c4ccc(Oc5ccccc5)cc4)c4c(N)ncnc43)CC2)CC1` (stereo not given), the half-maximal activity concentration (AC50) was 7.42 µM (active).
Turning to `CCN(CC)CCCC[C@H](NC(=O)[C@H](CC(C)C)NC(=O)[C@H](C)NC(=O)[C@H](Cc1ccccc1)NC(=O)c1ccc(C(C)(C)C)cc1)C(=O)N[C@@H](CO)C(=O)OC`, the outcome was inactive.
Consider `C[C@@H](OC[C@@]1(c2ccccc2)CC[C@]2(CCC(=O)N2)CN1)c1cc(C(F)(F)F)cc(C(F)(F)F)c1`, for which the concentration at half-maximal activity (AC50) is 14.8 µM (active).
For `N[C@@H](CCC(=O)O)C(=O)N[C@@H](Cc1c[nH]c2ccccc12)C(=O)O`, the call was inactive.
